Several values for one entry are separate records, joined by “and”; a condition that tells them apart may be missing. Equal values may be shown once. Values without a mark were called inactive.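 How the source made its calls: active means mean tau seeding fluorescence area under 1% of vehicle, meaning inhibition above a set limit; inactive means the rest.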
Molecular target: Microtubule-associated protein tau (Homo sapiens) (UniProt P10636)
Assay: inhibitors of seeded tau aggregation, primary screen, biochemical, seed amplification, ThT fluorescence (AID 2061166)
Settings: Recombinant tau seeded by AD brain, ThT fluorescence AUC; at 100 µM; stronger effect = higher value

Microtubule-associated protein tau (Homo sapiens), sequence (P10636 whole entry, looked up): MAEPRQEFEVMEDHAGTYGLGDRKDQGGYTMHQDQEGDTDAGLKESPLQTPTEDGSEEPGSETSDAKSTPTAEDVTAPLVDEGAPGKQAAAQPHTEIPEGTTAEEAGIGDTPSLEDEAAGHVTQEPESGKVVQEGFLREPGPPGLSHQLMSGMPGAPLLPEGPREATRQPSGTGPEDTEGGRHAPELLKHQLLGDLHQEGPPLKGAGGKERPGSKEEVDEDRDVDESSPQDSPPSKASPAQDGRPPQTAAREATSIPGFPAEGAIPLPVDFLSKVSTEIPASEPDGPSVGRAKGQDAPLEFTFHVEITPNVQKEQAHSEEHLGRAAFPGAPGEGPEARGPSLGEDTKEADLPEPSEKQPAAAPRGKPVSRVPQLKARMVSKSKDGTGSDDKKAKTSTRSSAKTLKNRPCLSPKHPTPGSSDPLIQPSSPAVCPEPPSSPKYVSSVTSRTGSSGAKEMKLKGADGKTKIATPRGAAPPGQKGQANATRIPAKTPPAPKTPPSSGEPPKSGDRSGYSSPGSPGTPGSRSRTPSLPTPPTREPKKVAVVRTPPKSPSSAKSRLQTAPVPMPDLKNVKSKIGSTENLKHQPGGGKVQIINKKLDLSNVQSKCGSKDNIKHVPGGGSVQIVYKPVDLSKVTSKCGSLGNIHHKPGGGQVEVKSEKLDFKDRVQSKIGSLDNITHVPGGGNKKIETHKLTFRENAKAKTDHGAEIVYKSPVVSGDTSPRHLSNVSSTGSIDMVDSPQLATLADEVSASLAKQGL

Row | SMILES | inhibition
1 | OC(c1cc(C(F)(F)F)nc2c(C(F)(F)F)cccc12)C1CCCCN1 (configuration not stated) | 66.4%
2 | CCCCOc1ccc(CC(=O)NO)cc1 | 16.6%
3 | Cc1ccc2c(c1)c1c(n2CCc2ccc(C)nc2)CCN(C)C1 | -29.9%
4 | CCCOC(C(=O)OC1CCN(C)CC1)(c1ccccc1)c1ccccc1 | 26.4%
5 | NC(=O)OCC(COC(N)=O)c1ccccc1 | -8.84%
6 | CCN(C(=O)c1c(O)c2c(Cl)cccc2n(C)c1=O)c1ccccc1 | 20%
7 | C[N+](C)(C)CCO | 13.4%
8 | CC1=NN(c2ccccc2)C(=O)C1 | 48.4%
9 | CNS(=O)(=O)CCc1ccc2[nH]cc(C3CCN(C)CC3)c2c1 | -30.8%
10 | CS(=O)(=O)c1ccc(C(=O)Nc2ccc(Cl)c(-c3ccccn3)c2)c(Cl)c1 | 44%
11 | OC(CCN1CCCCC1)(c1ccccc1)C1CCCCC1 (configuration not stated) | 21.7%
12 | CC1(C)SC2C(NC(=O)C(N)c3ccc(O)cc3)C(=O)N2C1C(=O)O (configuration not stated) | -6.81%
13 | CC(C)(Sc1cc(C(C)(C)C)c(O)c(C(C)(C)C)c1)Sc1cc(C(C)(C)C)c(O)c(C(C)(C)C)c1 | 23%
14 | CC(=O)Oc1ccccc1C(=O)O | 2.58%
15 | O=C(CCCN1CCC(O)(c2ccc(Cl)cc2)CC1)c1ccc(F)cc1 | -16.8%
16 | CC1(C)OC2COC3(COS(N)(=O)=O)OC(C)(C)OC3C2O1 (configuration not stated) | 20.5%

Row | SMILES | inhibition
17 | CCN1CCN(Cc2ccc(Nc3ncc(F)c(-c4cc(F)c5nc(C)n(C(C)C)c5c4)n3)nc2)CC1 | 15.2%
18 | CCN(CC)CCCC(C)Nc1c2ccc(Cl)cc2nc2ccc(OC)cc12 (configuration not stated) | 72.2%
19 | CC1(O)Cc2oc3cc(O)c(O)c(C(=O)O)c3c(=O)c2CO1 (configuration not stated) | 33.4%
20 | O=C(CCCCCCC(=O)Nc1ccccc1)NO | -65.2%
21 | O=NN(CCCl)C(=O)NC1CCCCC1 | 14.1%
22 | COc1ccc(Cl)cc1C(=O)NCCc1ccc(S(=O)(=O)NC(=O)NC2CCCCC2)cc1 | -30.9%
23 | C#Cc1cccc(Nc2ncnc3cc4c(cc23)OCCOCCOCCO4)c1 | -14.6%
24 | CS(=O)(=O)OCCCCOS(C)(=O)=O | -40%
25 | Nc1ccc(S(=O)(=O)c2ccc(N)cc2)cc1 | 26.5%
26 | O=C(O)CCCc1ccccc1 | 8.12%
27 | O=C1CSC(=S)N1 | -4.3%
28 | CCCNC1CCc2nc(N)sc2C1 (configuration not stated) | 13.7% and -33.7%
29 | CC(=O)C1CCC2C3CC=C4CC(O)CCC4(C)C3CCC12C (configuration not stated) | 41.9%
30 | C#CCNC1CCc2ccccc21 (configuration not stated) | -62.3%
31 | CCCCCCCCCC(=O)O | 0.189%
32 | CC1CCC2(OC1)OC1CC3C4CC=C5CC(O)CC(O)C5(C)C4CCC3(C)C1C2C (configuration not stated) | 13.9%

— PubChem BioAssay AID2061166 (Soto Lab, Mitchell Center for Alzheimers Disease and …, 2025)
